Active and inactive are the calls of the source.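 Rule for the calls: active = compound that made reporter-free parental cells show up as glowing objects under laser imaging, so likely a fluorescent false positive; inactive = the rest.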
experiment: Parental Cell Counter Screen Assay for Epigenetic Modulators; settings: parental c127i cells, compound fluorescence imaging, 30 h
How it was run: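 Parental murine c127i mammary cells, lacking the integrated GFP reporter, incubated with compound 30 hours at 37 C. After PBS washes, fluorescent objects 20–120 um were counted by laser-scanning microplate cytometry.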

Q: For `CCCCC1CC1C(=O)Nc1ccc(OC)c(OC)c1` (configuration not stated), which outcome is on record?
A: The outcome was “inactive”.

Q: For `Cc1ccc2ccc(C(Nc3cccc(Cl)c3)c3ccccn3)c(O)c2n1` (configuration not stated), which outcome is on record?
A: Its outcome is “inactive”.

Q: For `CC(C)C(=O)NC(c1ccco1)c1cc(Cl)c2cccnc2c1O` (configuration not stated), which outcome is on record?
A: Its outcome is “inactive”.

Q: For `CC(C)C(=O)NC(c1ccco1)c1ccc2cccnc2c1O` (configuration not stated), which outcome is on record?
A: The outcome was “inactive”.

Q: Which outcome does the source give for `CC(C)C(=O)NC(c1ccc(Cl)cc1Cl)c1ccc2cccnc2c1O` (configuration not stated) here?
A: The outcome was “inactive”.

Q: For `CN(C)C(=O)CSc1cccc2cccnc12`, which outcome is on record?
A: Its outcome is “inactive”.

Q: For `CC(C)C(=O)NC(/C=C/c1ccccc1)c1cc([N+](=O)[O-])c2cccnc2c1O` (configuration not stated), which outcome is on record?
A: Its outcome is “inactive”.

— PubChem BioAssay AID990 (National Center for Advancing Translational Sciences (NCATS), 2007)
